In all, about 33,000 sequences were measured (“E-score (-0.5 to 0.5)”: median about -0.0059, highest 2% from about 0.26 on). Shown is part of a subset that was picked to be rich in the highest values.
The sequences below were run against T1, Cin5 (UniProt P40917) (assay: PBM E-score (8-mer binding enrichment) (E-score (-0.5 to 0.5)); higher = stronger / more preferred TF binding). Conditions: protein concentration: 100 nM; construct: GST-full length.
T1 sequence: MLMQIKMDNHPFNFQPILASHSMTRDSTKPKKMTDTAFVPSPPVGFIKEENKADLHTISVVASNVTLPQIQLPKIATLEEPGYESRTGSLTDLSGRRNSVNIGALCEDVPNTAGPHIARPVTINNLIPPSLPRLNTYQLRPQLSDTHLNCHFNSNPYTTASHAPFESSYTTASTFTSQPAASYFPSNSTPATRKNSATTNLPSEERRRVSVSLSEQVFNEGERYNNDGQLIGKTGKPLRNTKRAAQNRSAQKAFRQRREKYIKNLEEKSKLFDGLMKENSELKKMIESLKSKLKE
Procedure: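 Universal 'all 10-mer' protein binding microarrays (Agilent AMADID 015681) probed with GST-tagged S. cerevisiae TFs (full-length or DBD) made by in vitro transcription/translation (PURExpress), about 100-200 nM. Bound TF was detected with fluorescent anti-GST. Each ungapped 8-mer (which stands for itself and its reverse complement) is scored by the PBM enrichment score (E-score), a modified Wilcoxon-Mann-Whitney statistic from -0.5 to +0.5, computed with the Universal PBM Analysis Suite. Scale: above 0.35 generally sequence-specific binding.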

Sequence | PBM E-score
ATACTGAC | 0.192
ATTAGGTC | 0.271
ATGGACAG | -0.15
GCAAGGGC | -0.235
GTTATGCA | 0.0592
GACTAGAC | -0.179
TCCAGGAA | -0.0393
GTAACCCA | 0.234
AGATGATC | 0.119
AAACAATA | 0.287
ATCGGAAT | 0.151
AGAAGATA | 0.188
GTAATTAA | 0.13
CTCTACAC | -0.0485
ATTACTAG | 0.105
ATCACATA | 0.291
ATAGATTA | 0.302
GTACTCGA | 0.0237
CAACCCGG | -0.222
GGCGGAAA | 0.088
GCTCAAAA | -0.00649
AAATATAC | 0.178

Sequence | PBM E-score
TAACATGA | 0.071
CATATATA | 0.322
AAAAGGAC | 0.0428
AGCAGTGA | 0.2
AACAATTG | 0.0983
GAAAGATA | 0.31
ACGAAGAT | 0.116
AGGACCCG | -0.169
GATAAATA | 0.245
AATAGTAG | 0.144
CTATTAAG | -0.041
CAGGGCGC | -0.0291
AGGATTAT | -0.0477
CCACATAA | 0.184
CCCCATCC | 0.00185
ATTTGTTA | 0.179
AGAAGGGC | -0.254
AACAAAAT | 0.269
ACAATAAT | 0.267
CCCATCAG | -0.165
AAAGTGAA | 0.258
AAACTAAA | 0.199

Sequence | PBM E-score
ACCCCTCT | -0.17
AAACCTTG | 0.072
CTTTAGTA | -0.00776
ATAGTAAC | 0.182
AATGTAAA | 0.19
CTTATATC | 0.232
GCTGGCCC | -0.269
CTTATTAC | 0.236
AATATTGA | 0.172
CTATGATA | 0.116
AATATTAT | 0.343
GTTAGCTA | 0.0147
ACTATCTA | 0.148
GAAATGAA | 0.275
AGTATTAA | 0.242
CGACATAC | 0.104
CTTAGCTA | 0.151
AGTAGATA | 0.306
ATATTCCA | 0.274
ATTATACG | 0.257
GAATCGCA | -0.0879
CTAGGAAC | -0.124

Sequence | PBM E-score
AGAGGAGC | -0.233
AAGCTACC | 0.106
ATATATTA | 0.272
ATTATGTG | 0.345
TAGATCAA | 0.0289
AAAATCAG | 0.00782
TTCTCCAA | -0.0656
ACTTAATC | 0.133
CTAATCGA | 0.202
ACTAATAA | 0.221
CTGTCTAA | -0.0712
ACGAAGAG | -0.0165
AAAGATTA | 0.249
AACATTAA | 0.114
CAGAACGA | 0.0474
CCGGCTTC | 0.0218
TTCCGGAA | 0.248
CGTATTAA | 0.106
GGATTACA | 0.19
CAGACAAC | 0.0843
GCTCTATA | -0.0373
ACAATAAC | 0.143

Sequence | PBM E-score
AGTAGCCG | 0.0345
CTATCTCA | -0.00021
CGATTACG | 0.389
GATAGATA | 0.0426
GGACCAAC | -0.134
AGACAGAG | -0.0616
TTAGCTAA | 0.343
AAAAGACT | -0.205
AATTGGGT | 0.319
CGGGATTA | 0.294
CGCCTCTC | -0.34
CTTTGCCC | -0.199
GGCTGTCA | -0.21
AATAGAAT | 0.106
GGAGGATA | -0.0068
CTATGAAA | 0.0722
CGGGATTC | 0.0661
CCGGGACG | -0.162
GAAGAATC | 0.00251
ATACTAAA | 0.265
GCCACATA | 0.064

— the supplement of paper PMC3334620
